The AC50 is the concentration at which the activity in the assay is half-maximal.

Molecules are shown by their SMILES. Inconclusive results are not listed. Activity calls are given as the source filed them. The calls were made as follows, unless noted: active = hit-call score of the fitted dose curve at least 0.9, where 1 is the maximum; inconclusive = response in the unintended direction; inactive = score below 0.9.

The nature of assay [1]: CCTE_Padilla_ZF_144hpf_TERATOSCORE: (Legacy) CCTE's 144 Hour Post-fertilization zebrafish Assay Teratoscore, Padilla Lab (AID 2283679; active = hit-call score of the fitted dose curve at least 0.9, where 1 is the maximum; inactive = score below 0.9;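 as to AC50: zebrafish embryos with chorions exposed by immersion from 6-8 hpf to 5 dpf with daily renewal; teratogenicity score from eye scoring of death hatching and malformations at 144 hpf; higher score means more developmental defects relative to DMSO baseline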). Summed up: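 Larvae scored by eye at 144 hpf for death, hatching and malformations after a day in clean Hanks'. Before that, daily-renewed exposure at 80 uM (0.4% DMSO, 26C) from roughly 6-8 hpf through 5 dpf, 4 embryos per chemical.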
Read-out in assay [2]: Cytochrome P450 3A4 (Homo sapiens) (UniProt P08684)
Put plainly: CLD_CYP3A4_6hr: CellzDirect (CLD) Gene Expression Assay for xenobiotic metabolism (CYP3A4) at 6 hours (AID 2283680). Summed up: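 CYP3A4 mRNA induction, 6 h after dosing of cultured primary human hepatocytes from two donors, read by quantitative nuclease protection (qNPA, chemiluminescence). Vehicle 0.2% DMSO as baseline; morphology-based cytotoxicity annotated yes/no.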

Read-out in assay [3]: Glyceraldehyde-3-phosphate dehydrogenase (Homo sapiens) (UniProt P04406)
Put plainly: CLD_GAPDH_6hr: CellzDirect (CLD) Gene Expression Assay for Baseline Control (Glyceraldehyde 3-phosphate dehydrogenase) at 6 hours (AID 2283681).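 Also: active means increased signal relative to DMSO vehicle.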 Summed up:
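GAPDH baseline-control readout from qNPA (S1 nuclease digestion, probe hybridization, chemiluminescence) in lysates of cultured human hepatocytes harvested 6 h post-dosing. Chemicals tested at multiple concentrations versus 0.2% DMSO vehicle; microscopy-based cytotoxicity flagged yes/no.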

Read-out in assay [4]: ABC Transporter (ABCB1), ABCB1 (gene 5243)
Put plainly: CLD_ABCB1_24hr: CellzDirect (CLD) Gene Expression Assay for ABC Transporter (ABCB1) at 24 hours (AID 2283684).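 As to AC50: potency for increase in ABCB1 mRNA relative to DMSO vehicle.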 Put shortly:
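ABCB1 mRNA induction versus 0.2% DMSO vehicle was read by qNPA chemiluminescence at 24 h. Cultured human hepatocytes from two donor preparations received daily fresh dosing, and phase-contrast cytotoxicity calls were annotated alongside the data.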

Read-out in assay [5]: Broad substrate specificity ATP-binding cassette transporter ABCG2 (Homo sapiens) (UniProt Q9UNQ0)
Briefly: CLD_ABCG2_24hr: CellzDirect (CLD) Gene Expression Assay for ABC Transporter (ABCG2) at 24 hours (AID 2283685). Summed up:
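ABCG2 mRNA induction, read as gain of chemiluminescent signal over 0.2% DMSO, was measured by quantitative nuclease protection at 24 h. Cultured human liver hepatocytes were given fresh dosing solutions of test chemicals at several concentrations each day.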

Read-out in assay [6]: Cytochrome P450 2B6 (Homo sapiens) (UniProt P20813)
Briefly: CLD_CYP2B6_24hr: CellzDirect (CLD) Gene Expression Assay for xenobiotic metabolism (CYP2B6) at 24 hours (AID 2283686). Put shortly: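 qNPA chemiluminescent measurement of mRNA at 24 hours in human primary hepatocyte cultures from two donor preparations, with daily fresh dosing and 0.2% DMSO vehicle as baseline. Morphology-based cytotoxicity flagged yes/no.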

Read-out in assay [7]: Cytochrome P450 2C9 (Homo sapiens) (UniProt P11712)
Briefly: CLD_CYP2C9_24hr: CellzDirect (CLD) Gene Expression Assay for xenobiotic metabolism (CYP2C9) at 24 hours (AID 2283688). Summed up: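 Induction of CYP2C9 mRNA was quantified by quantitative nuclease protection assay (chemiluminescence), gain of signal versus 0.2% DMSO vehicle, 24 h after dosing. Human primary hepatocytes (two donors) received fresh chemical daily at multiple concentrations; morphology-based cytotoxicity flagged yes/no.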

Read-out in assay [8]: Cytochrome P450 3A4 (Homo sapiens) (UniProt P08684)
Briefly: CLD_CYP3A4_24hr: CellzDirect (CLD) Gene Expression Assay for xenobiotic metabolism (CYP3A4) at 24 hours (AID 2283689). Summed up:
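CYP3A4 mRNA induction read by quantitative nuclease protection (chemiluminescence) 24 hr after dosing. Cultured human hepatocytes (two donor preparations) treated daily, vehicle 0.2% DMSO; phase-contrast morphology annotates cytotoxicity.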

Read-out in assay [9]: sulfotransferase (SULT2A), SULT2A1 (gene 6822)
Briefly: CLD_SULT2A_24hr: CellzDirect (CLD) Gene Expression Assay for sulfotransferase (SULT2A) at 24 hours (AID 2283694). Summed up:
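mRNA is measured by qNPA: probe hybridisation, S1 nuclease digestion, chemiluminescence, in lysates from human primary hepatocytes harvested 24 h after daily dosing. Vehicle was 0.2% DMSO. Phase-contrast microscopy flagged cytotoxicity (yes/no).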

Read-out in assay [10]: glucuronosyltransferase (UGT1A1), UGT1A1 (gene 54658)
Briefly: CLD_UGT1A1_24hr: CellzDirect (CLD) Gene Expression Assay for glucuronosyltransferase (UGT1A1) at 24 hours (AID 2283696). Put shortly: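 UGT1A1 transcript induction was measured by quantitative nuclease protection assay (chemiluminescence) in human hepatocyte cultures 24 h after daily fresh dosing, with 0.2% DMSO as vehicle and baseline.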

Read-out in assay [11]: Cytochrome P450 3A4 (Homo sapiens) (UniProt P08684)
Briefly: CLD_CYP3A4_48hr: CellzDirect (CLD) Gene Expression Assay for xenobiotic metabolism (CYP3A4) at 48 hours (AID 2283698). Put shortly:
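CYP3A4 induction read by qNPA chemiluminescence after 48 h, with fresh dosing solutions on consecutive days, in cultured human hepatocytes (two donors). Vehicle 0.2% DMSO as baseline; microscopy-based cytotoxicity annotated yes/no alongside data.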

Read-out in assay [12]: HMG-CoA synthase (HMGCS2), HMGCS2 (gene 3158)
Put plainly: CLD_HMGCS2_6hr: CellzDirect (CLD) Gene Expression Assay for HMG-CoA synthase (HMGCS2) at 6 hours (AID 2283682).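 Also: actives raise HMGCS2 transcript above the 0.2% DMSO vehicle baseline.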 Summed up: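 HMGCS2 transcript induction read by quantitative nuclease protection with chemiluminescence, 6 h after dosing of primary human hepatocytes. Baseline was 0.2% DMSO vehicle; phase-contrast morphology gave a yes/no cytotoxicity annotation.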

Read-out in assay [13]: ABC Transporter (ABCB1), ABCB1 (gene 5243)
Put plainly: CLD_ABCB1_48hr: CellzDirect (CLD) Gene Expression Assay for ABC Transporter (ABCB1) at 48 hours (AID 2283695).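 As to AC50: potency for induction meaning increase of mRNA over DMSO vehicle.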 Put shortly: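 ABCB1 mRNA was measured by quantitative nuclease protection assay (chemiluminescence) 48 h after dosing. Human hepatocyte cultures from two separate donors received fresh dosing solutions daily for two days, with 0.2% DMSO as vehicle. Positive-direction fit against DMSO.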

Read-out in assay [14]: Cytochrome P450 2B6 (Homo sapiens) (UniProt P20813)
Briefly: CLD_CYP2B6_48hr: CellzDirect (CLD) Gene Expression Assay for xenobiotic metabolism (CYP2B6) at 48 hours (AID 2283699).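 Also: actives raise transcript level above DMSO so potency reflects induction.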 Put shortly: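 CYP2B6 transcript induction, read by quantitative nuclease protection (S1 digestion, chemiluminescent detection) 48 h after dosing, is fitted upward against 0.2% DMSO. Cultured human liver primary cells, two donor preparations, received fresh chemical daily over multiple concentrations.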

Read-out in assay [15]: Cytochrome P450 2C19 (Homo sapiens) (UniProt P33261)
Briefly: CLD_CYP2C19_48hr: CellzDirect (CLD) Gene Expression Assay for xenobiotic metabolism (CYP2C19) at 48 hours (AID 2283700).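 Also: fitted upward so actives raise CYP2C19 mRNA above the 0.2% DMSO vehicle.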 Put shortly: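 CYP2C19 mRNA induction read by chemiluminescent quantitative nuclease protection assay after 48 h, with fresh compound added daily for two days to cultured human liver hepatocytes. Activity fitted upward against 0.2% DMSO vehicle.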

Read-out in assay [16]: xenobiotic metabolism (CYP1A2), CYP1A2 (gene 1544)
Briefly: CLD_CYP1A2_24hr: CellzDirect (CLD) Gene Expression Assay for xenobiotic metabolism (CYP1A2) at 24 hours (AID 2283683). Put shortly:
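CYP1A2 mRNA induction measured by quantitative nuclease protection (chemiluminescent) in human primary hepatocytes 24 h after multi-concentration chemical dosing with daily fresh solutions. DMSO (0.2%) baseline; positive-direction fitting; morphology-based cytotoxicity noted.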

Read-out in assay [17]: Cytochrome P450 2C19 (Homo sapiens) (UniProt P33261)
Put plainly: CLD_CYP2C19_6hr: CellzDirect (CLD) Gene Expression Assay for xenobiotic metabolism (CYP2C19) at 6 hours (AID 2283678). Put shortly: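 CYP2C19 transcript induction was quantified by quantitative nuclease protection assay with chemiluminescent read-out, 6 h after dosing. Cells were primary human hepatocytes from two donor preparations, given fresh dosing solutions daily in 0.2% DMSO vehicle. Activity was relative to DMSO.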

Sequence of Cytochrome P450 2C19 (Homo sapiens) (P33261 whole entry, looked up): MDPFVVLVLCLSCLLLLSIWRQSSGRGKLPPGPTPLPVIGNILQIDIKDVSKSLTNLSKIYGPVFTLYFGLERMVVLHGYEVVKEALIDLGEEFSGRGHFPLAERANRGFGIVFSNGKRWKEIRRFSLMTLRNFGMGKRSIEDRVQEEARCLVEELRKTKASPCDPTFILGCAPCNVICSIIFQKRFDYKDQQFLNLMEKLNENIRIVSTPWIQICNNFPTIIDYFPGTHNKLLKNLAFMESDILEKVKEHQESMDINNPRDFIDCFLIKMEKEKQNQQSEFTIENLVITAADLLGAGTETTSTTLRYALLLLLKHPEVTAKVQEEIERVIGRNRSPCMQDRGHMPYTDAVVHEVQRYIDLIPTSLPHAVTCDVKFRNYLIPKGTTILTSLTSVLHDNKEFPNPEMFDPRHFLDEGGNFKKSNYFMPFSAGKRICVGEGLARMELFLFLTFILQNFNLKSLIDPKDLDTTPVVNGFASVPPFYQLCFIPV
Sequence of Broad substrate specificity ATP-binding cassette transporter ABCG2 (Homo sapiens) (Q9UNQ0 whole entry, looked up): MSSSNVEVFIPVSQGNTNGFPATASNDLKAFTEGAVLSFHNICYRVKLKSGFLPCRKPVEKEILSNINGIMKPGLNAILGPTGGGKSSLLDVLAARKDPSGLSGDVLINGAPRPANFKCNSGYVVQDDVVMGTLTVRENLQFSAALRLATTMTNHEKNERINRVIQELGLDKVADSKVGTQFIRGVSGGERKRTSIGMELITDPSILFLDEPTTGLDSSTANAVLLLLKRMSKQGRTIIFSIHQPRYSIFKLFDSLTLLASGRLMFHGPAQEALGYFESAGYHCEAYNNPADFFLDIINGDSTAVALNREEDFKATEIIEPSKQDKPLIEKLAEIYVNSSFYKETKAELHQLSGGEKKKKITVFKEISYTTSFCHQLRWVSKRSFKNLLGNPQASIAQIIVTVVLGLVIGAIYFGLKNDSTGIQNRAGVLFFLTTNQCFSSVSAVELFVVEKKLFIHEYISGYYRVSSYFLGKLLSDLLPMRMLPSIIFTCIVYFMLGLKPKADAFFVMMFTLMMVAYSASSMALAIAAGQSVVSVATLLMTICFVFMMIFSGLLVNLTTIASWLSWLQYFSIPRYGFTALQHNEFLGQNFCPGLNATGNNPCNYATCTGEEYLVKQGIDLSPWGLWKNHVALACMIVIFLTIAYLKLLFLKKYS
Sequence of Cytochrome P450 3A4 (Homo sapiens) (P08684 whole entry, looked up): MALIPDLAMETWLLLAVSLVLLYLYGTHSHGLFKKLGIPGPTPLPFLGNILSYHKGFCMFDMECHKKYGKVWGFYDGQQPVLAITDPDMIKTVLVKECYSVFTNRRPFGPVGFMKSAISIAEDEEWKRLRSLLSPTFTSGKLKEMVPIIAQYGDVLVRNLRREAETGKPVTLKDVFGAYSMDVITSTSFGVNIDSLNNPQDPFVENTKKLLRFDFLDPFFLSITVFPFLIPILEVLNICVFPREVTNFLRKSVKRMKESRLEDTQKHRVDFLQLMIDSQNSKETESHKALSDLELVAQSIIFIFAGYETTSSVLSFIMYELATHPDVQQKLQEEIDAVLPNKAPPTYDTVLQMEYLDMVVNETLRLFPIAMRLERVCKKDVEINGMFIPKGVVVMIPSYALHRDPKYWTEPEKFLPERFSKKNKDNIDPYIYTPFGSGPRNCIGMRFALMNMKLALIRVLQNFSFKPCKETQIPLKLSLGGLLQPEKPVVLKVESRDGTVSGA
Sequence of Glyceraldehyde-3-phosphate dehydrogenase (Homo sapiens) (P04406 whole entry, looked up): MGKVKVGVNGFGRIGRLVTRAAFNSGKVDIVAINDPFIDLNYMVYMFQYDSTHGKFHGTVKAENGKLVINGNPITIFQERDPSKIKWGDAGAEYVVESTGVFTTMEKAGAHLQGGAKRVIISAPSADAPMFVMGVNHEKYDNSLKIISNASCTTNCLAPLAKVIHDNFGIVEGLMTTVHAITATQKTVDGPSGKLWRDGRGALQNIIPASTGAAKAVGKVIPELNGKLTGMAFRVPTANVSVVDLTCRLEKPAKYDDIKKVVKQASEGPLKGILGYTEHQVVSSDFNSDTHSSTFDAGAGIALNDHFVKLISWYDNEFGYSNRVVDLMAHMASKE

Regarding `CCCCSP(=O)(SCCCC)SCCCC`, the AC50 in assay [1] was 0.205 µM (active); in [6] it was 1.9 µM (active); in [8], 1.9 µM (active); in assay [10], 1.9 µM (active); in assay [11], 20 µM (active). The molecule was classed as inactive in assay [2], in assay [3], in [4], in assay [5], in assay [7] and in [9].

`CCOP(=S)(OCC)Oc1ccc2c(C)c(Cl)c(=O)oc2c1`: the AC50 in assay [1] was 27.3 µM (active); in [12], 0.00508 µM (active); in [6], 1.28 µM (active); in assay [10] it was 1.09 µM (active); in [14], 1.01 µM (active). For the same molecule, the molecule was called inactive in assay [7], in assay [13] and in assay [15].

As for `N#CSCSC#N`, the AC50 in assay [1] was 5.18 µM (active). For the same molecule, the molecule was called inactive in assay [12], in assay [4], in [5], in assay [6], in assay [8] and in [11].

For the molecule `C[Si](Cn1cncn1)(c1ccc(F)cc1)c1ccc(F)cc1`, the AC50 was 9.34 µM (active) in assay [1]; 1.89 µM (active) in assay [16]; 4.51 µM (active) in assay [4]; 0.179 µM (active) in assay [6]; 1.89 µM (active) in assay [8]; 4.36 µM (active) in [13]. Further, the AC50 in assay [11] is 0.536 µM (active). In addition, the molecule was called inactive in assay [3], in assay [12], in assay [5] and in [10].

As to `COP(=O)(NC(C)=O)SC` (centres undefined), the call in [17], in [1], in [6], in assay [8], in assay [10] and in assay [15] was inactive.

Consider `FC(F)C(F)(F)OCC(Cn1cncn1)c1ccc(Cl)cc1Cl` (centres undefined), for which the AC50 was 57.8 µM (active) in [1], 0.275 µM (active) in [6], 0.949 µM (active) in assay [8] and 1.89 µM (active) in assay [11]. Moreover, the result in assay [4], in assay [5] and in assay [10] was inactive.

Take `CC(COc1ccc(Oc2ccccc2)cc1)Oc1ccccn1` (centres undefined): the AC50 in [1] is 47.6 µM (active); in assay [6] it was 3.97 µM (active); in [8], 4.68 µM (active); in [10], 4.08 µM (active); in assay [11], 3.97 µM (active); in [14], 3.53 µM (active). Also, the result in [12], in [16], in [5], in assay [7] and in assay [9] was inactive.

In the case of `CCCSP(=O)(OCC)SCCC`, the outcome in assay [1], in assay [12], in [5], in assay [8] and in assay [10] was inactive. For the same molecule, the AC50 was 4.21 µM (active) in assay [16] and 2.84 µM (active) in assay [6].

For `COP(=O)(OC)C(O)C(Cl)(Cl)Cl` (centres undefined), the AC50 in [1] is 168 µM (active). The molecule was called inactive in assay [5].

Consider `C#CCC1=C(C)C(OC(=O)C2C(C=C(C)C)C2(C)C)CC1=O` (centres undefined), for which the AC50 in [1] was 2.76 µM (active); in [6], 4.23 µM (active); in assay [8], 4.64 µM (active); in assay [11] it was 14.1 µM (active). The molecule was classed as inactive in assay [12], in assay [5], in assay [7], in assay [13] and in [10].

Values taken from PubChem BioAssay (EPA / NIEHS).
